In PubChem BioAssay (EPA / NIEHS) one finds AC50 and outcome data, which are given here for nine molecules.

The term AC50 denotes the concentration giving half of the maximal activity seen.

Read-out in assay [1]: Interleukin 6 (IL6), IL6 (gene 3569)
Nature of the assay: BSK_BT_xIL6: BioMAP Diversity Plus: BT Assay for Interleukin 6 (IL6) Biomarker Activity (AID 2284228). Particulars: primary human B cells with PBMC. Summed up: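 Human B cell/PBMC co-culture; secreted IL-6 quantified by Luminex xMAP 24 h after chemical dosing, fitted relative to DMSO. Parallel PBMC viability by Alamar Blue after 1 h pretreatment, 20 ng/mL SEB and TSST-1, 90 h incubation.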

Read-out in assay [2]: Interleukin 17A (IL17A), IL17A (gene 3605)
Nature of the assay: BSK_BT_xIL17A: BioMAP Diversity Plus: BT Assay for Interleukin 17A (IL17A) Biomarker Activity (AID 2284229). Particulars: primary human B cells with PBMC. The gist of the method: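 Co-culture of human B cells and PBMC, dosed for 24 h in 96-well format. Secreted IL-17A measured with Luminex xMAP; gain-direction fitting against DMSO as baseline.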

Read-out in assay [3]: Tumor necrosis factor (Homo sapiens) (UniProt P01375)
Nature of the assay: BSK_BT_xTNFa: BioMAP Diversity Plus: BT Assay for Tumor necrosis factor alpha (TNF-alpha) Biomarker Activity (AID 2284230). Particulars: primary human B cells with PBMC. The gist of the method: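 B cells with PBMC in co-culture, dosed and sampled at 24 h; secreted TNF-alpha measured by Luminex xMAP bead assay. Activity fitted in the gain direction against DMSO as negative control and baseline.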

Read-out in assay [4]: Collagen I, COL1A1 (gene 1277)
Briefly: BSK_MyoF_CollagenI: BioMAP Diversity Plus: MyoF Assay for Collagen I Biomarker Activity (AID 2284238). The settings on record: primary human lung fibroblasts. The gist of the method:
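Primary human lung fibroblasts (MyoF system) treated 24 h; Collagen I quantified by ELISA and fitted in positive direction against DMSO. Parallel SRB total-protein staining assessed overt cytotoxicity.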

Read-out in assay [5]: Collagen III, COL3A1 (gene 1281)
Nature of the assay: BSK_MyoF_CollagenIII: BioMAP Diversity Plus: MyoF Assay for Collagen III Biomarker Activity (AID 2284239). The settings on record: primary human lung fibroblasts. Summed up: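 Primary human lung fibroblasts (BioMAP MyoF system) exposed 24 h. Collagen III measured by ELISA; positive-direction fit relative to DMSO.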

Read-out in assay [6]: Interleukin 17F (IL17F), IL17F (gene 112744)
Briefly: BSK_BT_xIL17F: BioMAP Diversity Plus: BT Assay for Interleukin 17F (IL17F) Biomarker Activity (AID 2284243). The settings on record: primary human B cells with PBMC. Summed up: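 Human PBMC co-cultured with B cells, compound exposure 24 h; secreted IL-17F quantified by Luminex xMAP, referenced to DMSO control. PBMC viability measured in parallel by Alamar Blue reduction.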

Read-out in assay [7]: Actin alpha 1 (ACTA1), ACTA1 (gene 58)
Briefly: BSK_MyoF_ACTA1: BioMAP Diversity Plus: MyoF Assay for Actin alpha 1 (ACTA1) Biomarker Activity (AID 2284244). Particulars: primary human lung fibroblasts. The gist of the method:
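Measured by ELISA: alpha-smooth muscle actin in human primary lung fibroblasts 24 h after dosing, with DMSO as baseline and upward signal change as the fitted direction.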

Read-out in assay [8]: Interleukin 2 (IL2), IL2 (gene 3558)
Briefly: BSK_BT_xIL2: BioMAP Diversity Plus: BT Assay for Interleukin 2 (IL2) Biomarker Activity (AID 2284245). Particulars: primary human B cells with PBMC. Summed up:
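Secreted interleukin-2 from human B cell/PBMC co-cultures, measured 24 h post-dosing by Luminex multiplex immunoassay. Upward-direction curve fitting against DMSO baseline.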

Read-out in assay [9]: Basic fibroblast growth factor (bFGF), FGF2 (gene 2247)
Briefly: BSK_MyoF_bFGF: BioMAP Diversity Plus: MyoF Assay for Basic fibroblast growth factor (bFGF) Biomarker Activity (AID 2284246). Particulars: primary human lung fibroblasts. The gist of the method: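 In this multiplexed cell system, lung fibroblasts (human primary) receive test chemical for 24 h before ELISA detection of bFGF; DMSO defines baseline and the analysis direction is positive.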

Read-out in assay [10]: Collagen IV, COL4A1 (gene 1282)
Briefly: BSK_MyoF_CollagenIV: BioMAP Diversity Plus: MyoF Assay for Collagen IV Biomarker Activity (AID 2284247). Particulars: primary human lung fibroblasts. Summed up:
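Activity is scored as a signal increase over DMSO in an ELISA for Collagen IV, measured on human lung fibroblasts at 24 h after chemical treatment. Cytotoxicity is checked in parallel cultures by sulforhodamine B total-protein staining.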

Read-out in assay [11]: Monokine induced gamma interferon (MIG), CXCL9 (gene 4283)
Nature of the assay: BSK_KF3CT_MIG: BioMAP Diversity Plus: KF3CT Assay for Monokine induced gamma interferon (MIG) Biomarker Activity (AID 2284248). The settings on record: primary human keratinocytes with fibroblasts. Summed up:
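Human keratinocyte–foreskin fibroblast co-culture; MIG measured by ELISA 24 h after chemical dosing, fitted upward versus DMSO. Cytotoxicity was assessed in parallel cultures by SRB total-protein staining read at 560 nm.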

Read-out in assay [12]: Collagen I, COL1A1 (gene 1277)
Nature of the assay: BSK_hDFCGF_CollagenI: BioMAP Diversity Plus: hDFCGF Assay for Collagen I Biomarker Activity (AID 2284250). The settings on record: primary human foreskin fibroblasts. The gist of the method: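 Cells were primary human foreskin fibroblasts treated for 24 h. Collagen I levels were then determined by ELISA and compared against DMSO controls.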

Assay [13] can be described thus: UKN2_HCS_IMR90_cell_viability: Viability Assessment in the University of Konstanz (UKN) Leist Lab Neural Crest Cell Migration Assay in human induced IMR90 Pluripotent Stem Cells (UKN2) (AID 2284233).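 Also: viability of neural crest cells differentiated from IMR90 iPSC measured by calcein-AM fluorescence imaging; cells exposed to compound for 24 h after a 24 h migration phase.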 Summed up:
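Human IMR90-derived neural crest cells were allowed to migrate for 24 h into a cell-free zone, then exposed to test chemicals for 24 h. Calcein-AM and Hoechst staining with high-content imaging gave viability, analysed against DMSO baseline.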

A short description of assay [14]: CCTE_Mundy_HCI_Cortical_NOG_NeuronCount: CCTE's Neurite Outgrowth Assay in rat cortical cells for Neuron Count, Mundy Lab (AID 2284236; active = hit-call score of the fitted dose curve at least 0.9, where 1 is the maximum;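 also: neurons counted by imaging betaIII-tubulin and Hoechst stained cortical cells; cells exposed to compound for about 48 hours before fixation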). Summed up:
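Read-out: neuron number by high-content imaging of betaIII-tubulin (Alexa Fluor-488) and Hoechst-labelled rat primary cortical cells.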

Assay [15] in a line: CCTE_Mundy_HCI_Cortical_NOG_BPCount: CCTE's Neurite Outgrowth Assay in rat cortical cells for Branch Point Count, Mundy Lab (AID 2284237).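 Also: branch points counted about two days after chemical exposure.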 Summed up: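 Measured 50.33 h after dosing, this morphology endpoint uses rat primary cortical cultures labelled for betaIII-tubulin. Branch points are quantified by high-content imaging, with DMSO as negative control and baseline.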
Assay [16] is described as follows: CCTE_Mundy_HCI_hNP1_Casp3_7: CCTE's Caspase-Glo 3/7 Assay in human neuroprogenitor cells for Apoptosis, Mundy Lab (AID 2284240). Summed up: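 Apoptosis is scored by activated caspase-3/7 luminescence in WA09-derived neural progenitor cells, measured 26.5 h after chemical dosing. Values represent gain of signal relative to DMSO vehicle.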
Assay [17] in a line: CCTE_Mundy_HCI_hNP1_CellTiter: CCTE's Cell Titer-Glo 2 Assay in human neuroprogenitor cells for Viability, Mundy Lab (AID 2284241; active = hit-call score of the fitted dose curve at least 0.9, where 1 is the maximum). Summed up: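 Human neural progenitor cells (hNP1, WA09-derived) were plated on poly-L-ornithine/laminin and grown 40 to 44 hours at 37 °C, 5% CO2 before chemical addition. Twenty-four hours later, ATP was measured by CellTiter-Glo luminescence; loss of signal versus DMSO indicates reduced viability.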

Assay [18] in a line: CCTE_Mundy_HCI_Cortical_Synap_Neur_Matur_NeuronCount: CCTE's Synaptogenesis and Neurite Maturation Assay in rat cortical cells for Neuron Count, Mundy Lab (AID 2284242; active = hit-call score of the fitted dose curve at least 0.9, where 1 is the maximum;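 also: neuron number from Hoechst nuclei and MAP2 staining by high-content imaging; hits reduce neuron count versus DMSO baseline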). The gist of the method: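 Imaging-based neuron count in rat cortical cultures after chemical exposure from DIV 7 to DIV 12, with AraC added at DIV 5. Activity is fitted relative to DMSO.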
Assay [19] in a line: UKN4_HCS_LUHMES_cell_viability: Viability Assessment in the University of Konstanz (UKN) Leist Lab Neurite Outgrowth Assay in human LUHMES cells (UKN4) (AID 2284232). The gist of the method: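 Human dopaminergic-model LUHMES neurons were exposed to chemicals for 24 h after a 2-day differentiation. Viability was scored by imaging Hoechst H-33342 staining, with activity fitted in both directions relative to DMSO controls.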

Inconclusive results are not listed. Calls of active or inactive are those of the source. The calls were made as follows, unless noted: active = hit-call score of the fitted dose curve at least 0.9, where 1 is the maximum; inactive = score below 0.9.

Tumor necrosis factor (Homo sapiens), sequence (P01375 whole entry, looked up): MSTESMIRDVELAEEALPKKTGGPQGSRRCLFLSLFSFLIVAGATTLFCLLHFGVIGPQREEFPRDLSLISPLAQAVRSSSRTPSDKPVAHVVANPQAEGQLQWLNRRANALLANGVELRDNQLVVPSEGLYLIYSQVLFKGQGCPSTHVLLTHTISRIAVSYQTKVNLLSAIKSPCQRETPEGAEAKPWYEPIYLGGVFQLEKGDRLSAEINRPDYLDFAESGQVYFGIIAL

`N#CCCC(Br)(C#N)CBr` (stereo not given): the AC50 was 9.34 µM (active) in assay [1]; 7.96 µM (active) in assay [2]; 11.1 µM (active) in [3]; 25.7 µM (active) in assay [4]; 24.8 µM (active) in assay [5]; 9.32 µM (active) in assay [6]. Besides, the AC50 was 12 µM (active) in [7], 11 µM (active) in [8], 25 µM (active) in assay [9] and 0.914 µM (active) in assay [10].
As for `OCCCCO`, the outcome in assay [11] and in [12] was inactive.
On to `CCOC(=O)C(SP(=S)(OC)OC)c1ccccc1` (stereo not given), for which the outcome in assay [1], in [2], in assay [3], in [4], in [5] and in assay [6] was inactive. For the same molecule, the result in assay [8], in [9] and in assay [10] was inactive. Moreover, the AC50 in assay [7] was 20 µM (active).
For the molecule `CCOCn1c(-c2ccc(Cl)cc2)c(C#N)c(Br)c1C(F)(F)F`, the AC50 in assay [13] was 15.1 µM (active); in assay [14] it was 58 µM (active); in assay [15], 18.6 µM (active); in assay [16] it was 10.5 µM (active); in assay [17] it was 13.5 µM (active); in [18], 12.1 µM (active).
With `Cc1ccccc1OP(=O)(Oc1ccccc1)Oc1ccccc1`, the outcome in assay [1], in assay [2], in assay [3], in assay [6], in assay [8] and in [9] was inactive. Moreover, in assay [10], the result was inactive. Also, the figures for the AC50 in [4], in assay [5] and in [7] were 36.9 µM (active), 28.2 µM (active) and 20 µM (active), respectively.
Take `Cc1c([N+](=O)[O-])c(C)c([N+](=O)[O-])c(C(C)(C)C)c1[N+](=O)[O-]`: the result in assay [1], in [2], in assay [3], in assay [5], in assay [8] and in assay [9] was inactive. Besides, in assay [10], the outcome was inactive. Moreover, the results for the AC50 in assay [4], in assay [6] and in assay [7] were 32.1 µM (active), 28.1 µM (active) and 33 µM (active), respectively.
On to `O=S1OC[C@@H]2[C@H](CO1)[C@]1(Cl)C(Cl)=C(Cl)[C@@]2(Cl)C1(Cl)Cl` (stereo not given in full), for which the AC50 in assay [19] was 27 µM (active). The result in assay [13] was inactive.
On to `Cc1cc(Cl)ccc1N`, for which the result in [1], in assay [2], in [3], in assay [4], in assay [5] and in [6] was inactive. For the same molecule, the result in [7], in assay [8], in assay [9] and in assay [10] was inactive.
For `C[C@]12CC[C@@H](O)C[C@@H]1CC[C@@H]1[C@@H]2CC[C@]2(C)C(=O)CC[C@@H]12`, the outcome in assay [1], in assay [2], in assay [3], in assay [4], in assay [5] and in assay [6] was inactive. The result in assay [7], in assay [8], in assay [9] and in assay [10] was inactive.
